For some of these results: Potency and affinity values are given separately.

Set-up in all cases: scale not given: direction of the effect not stated beside the values
The target of assay [1] is Protein translocase subunit SecA (Escherichia coli (strain K12)) (UniProt P10408). Kind of assay: Assay to Identify E. coli SecA ATPase Inhibitors. The class given is functional. As to conditions: 30 µM.
The target in assay [2] is T1, Ubiquitin-activating enzyme e1, putative (Leishmania donovani (strain BPK282A1)) (UniProt E9BSI1).
T1 sequence (whole entry): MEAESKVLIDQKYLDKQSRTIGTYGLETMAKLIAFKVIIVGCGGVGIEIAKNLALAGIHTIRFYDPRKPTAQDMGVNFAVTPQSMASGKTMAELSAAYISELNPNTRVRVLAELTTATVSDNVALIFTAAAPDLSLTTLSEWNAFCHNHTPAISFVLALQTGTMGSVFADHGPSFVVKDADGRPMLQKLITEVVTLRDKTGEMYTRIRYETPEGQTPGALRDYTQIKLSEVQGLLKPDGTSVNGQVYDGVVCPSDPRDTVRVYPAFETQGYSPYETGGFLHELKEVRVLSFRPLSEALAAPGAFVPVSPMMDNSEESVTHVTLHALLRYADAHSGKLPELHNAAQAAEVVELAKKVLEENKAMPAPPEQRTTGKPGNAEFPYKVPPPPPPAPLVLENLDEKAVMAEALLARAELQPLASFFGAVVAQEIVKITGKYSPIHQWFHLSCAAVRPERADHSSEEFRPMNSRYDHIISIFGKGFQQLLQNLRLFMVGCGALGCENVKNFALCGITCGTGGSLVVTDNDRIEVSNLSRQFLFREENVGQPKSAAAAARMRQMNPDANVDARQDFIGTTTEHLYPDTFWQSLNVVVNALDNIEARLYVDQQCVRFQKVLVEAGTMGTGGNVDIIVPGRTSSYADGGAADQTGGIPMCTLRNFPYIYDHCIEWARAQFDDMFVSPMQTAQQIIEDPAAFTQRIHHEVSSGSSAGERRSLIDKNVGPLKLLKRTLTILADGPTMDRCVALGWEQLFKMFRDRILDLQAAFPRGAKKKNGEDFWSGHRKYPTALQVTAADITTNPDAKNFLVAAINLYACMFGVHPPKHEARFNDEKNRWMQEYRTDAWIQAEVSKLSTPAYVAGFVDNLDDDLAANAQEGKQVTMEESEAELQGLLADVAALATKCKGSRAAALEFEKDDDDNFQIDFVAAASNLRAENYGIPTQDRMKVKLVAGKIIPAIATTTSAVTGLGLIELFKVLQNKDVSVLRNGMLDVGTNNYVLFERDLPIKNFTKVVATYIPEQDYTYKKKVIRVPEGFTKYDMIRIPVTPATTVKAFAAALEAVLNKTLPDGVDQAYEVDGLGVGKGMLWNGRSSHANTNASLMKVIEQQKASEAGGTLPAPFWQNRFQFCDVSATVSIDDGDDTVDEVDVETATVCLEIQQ
Kind of assay: Leishmania donovani Ubiquitin Activating Enzyme (LdE1). The class given is functional. As to conditions: 30 µM.

Assay [3] concerns the target AMP-activated protein kinase, AMPK (Homo sapiens) (UniProt P54646+O43741+P54619+Q9UGJ0+Q9Y478+Q13131+Q9UGI9). Kind of assay: AMP-dependent Kinase enzyme assay. An in vitro enzyme assay that detects ADP turnover that is directly proportional to AMPK activity. This uses naive AMPK that is activated during the assay with MK-8722. The class given is functional. As to conditions: 30 µM.

Assay [4] addresses Sialic acid-binding Ig-like lectin 9 (Homo sapiens) (UniProt Q9Y336). Kind of assay: Hs-Siglec9 ALPHAscreen SOP 20170721. As to conditions: 10 µM. On the technique in general: Bead proximity is the source of the signal in Alpha formats.
For assay [5], the system named is Trypanosoma cruzi. As to the kind of experiment: Trypanosoma cruzi phosphomannomutase and mannose-1-phosphate guanylyltransferase assay. The class given is functional. The note with it: 10 µM.
Assay [6] deals with T2, Arginase-2, mitochondrial (Homo sapiens) (UniProt P78540).
T2 sequence (whole entry): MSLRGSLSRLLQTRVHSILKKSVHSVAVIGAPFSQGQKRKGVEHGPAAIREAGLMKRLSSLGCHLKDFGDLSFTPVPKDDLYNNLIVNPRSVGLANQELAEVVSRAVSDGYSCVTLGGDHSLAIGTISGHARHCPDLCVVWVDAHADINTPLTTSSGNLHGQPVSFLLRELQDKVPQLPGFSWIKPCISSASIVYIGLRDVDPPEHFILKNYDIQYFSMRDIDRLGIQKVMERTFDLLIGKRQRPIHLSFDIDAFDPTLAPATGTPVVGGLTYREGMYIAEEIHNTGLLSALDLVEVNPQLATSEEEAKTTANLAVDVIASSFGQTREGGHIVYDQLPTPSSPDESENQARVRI
As to the kind of experiment: in vitro enzyme assay to detect the production of urea directly proportional to the activity of Arginase II. Also: in the data most compounds retested in dose-response had high values. The class given is functional. The note with it: 33.3 µM.

Assay [7] concerns the target T3, Proteasome subunit beta (Trypanosoma cruzi) (UniProt O96673).
T3 sequence (whole entry): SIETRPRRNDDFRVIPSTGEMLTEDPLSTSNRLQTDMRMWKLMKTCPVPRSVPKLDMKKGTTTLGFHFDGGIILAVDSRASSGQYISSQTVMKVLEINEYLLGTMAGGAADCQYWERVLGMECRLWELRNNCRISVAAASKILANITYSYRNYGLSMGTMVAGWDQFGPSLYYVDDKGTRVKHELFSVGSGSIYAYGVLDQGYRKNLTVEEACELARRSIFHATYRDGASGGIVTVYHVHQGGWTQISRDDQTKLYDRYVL
Kind of assay: Trypanosoma cruzi proteasome chymotrypsin-like activity (TcProtChymo) assay. Also: in the data most compounds retested in dose-response had high values. The class given is functional. The note with it: 9.37 µM.

For assay [8], the species on record is Homo sapiens. Kind of assay: To identify inhibition of the IFN signalling (Jak-Stat) pathway via expression of an eGFP reporter gene under the control of an IFN-stimulated response element (ISRE) containing MxA promoter. The class given is functional. The note with it: 30 µM. A general note: A reporter such as luciferase makes a cellular process visible.
For assay [9], the target named is T4, Tyrosyl-tRNA synthetase, putative (Trypanosoma cruzi (strain CL Brener)) (UniProt Q4DSP6).
T4 sequence (whole entry): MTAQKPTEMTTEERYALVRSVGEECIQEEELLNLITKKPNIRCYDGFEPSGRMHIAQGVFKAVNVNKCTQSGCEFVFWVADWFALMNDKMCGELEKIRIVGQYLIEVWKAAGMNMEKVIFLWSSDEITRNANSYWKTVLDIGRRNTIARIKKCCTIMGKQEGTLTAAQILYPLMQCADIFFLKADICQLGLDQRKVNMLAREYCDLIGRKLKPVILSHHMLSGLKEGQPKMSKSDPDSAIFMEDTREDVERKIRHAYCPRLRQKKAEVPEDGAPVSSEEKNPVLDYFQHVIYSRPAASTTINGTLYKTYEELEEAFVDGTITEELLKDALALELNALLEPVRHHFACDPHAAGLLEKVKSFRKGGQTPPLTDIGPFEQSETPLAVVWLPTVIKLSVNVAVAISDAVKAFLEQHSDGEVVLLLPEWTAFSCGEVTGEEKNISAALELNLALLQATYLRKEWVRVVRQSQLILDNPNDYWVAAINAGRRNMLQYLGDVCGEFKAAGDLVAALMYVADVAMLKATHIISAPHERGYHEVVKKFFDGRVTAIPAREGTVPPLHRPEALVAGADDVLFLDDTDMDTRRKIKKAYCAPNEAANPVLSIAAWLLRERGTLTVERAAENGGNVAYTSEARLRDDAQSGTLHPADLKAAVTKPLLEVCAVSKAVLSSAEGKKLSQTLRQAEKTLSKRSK
Kind of assay: Trypanosoma cruzi tyrosyl tRNA synthetase (TcYRS) _High Tyrosine SOP. Also: in the data most compounds retested in dose-response had high values. The class given is functional. The note with it: 30 µM.

The target of assay [10] is T4, Tyrosyl-tRNA synthetase, putative (Trypanosoma cruzi (strain CL Brener)). Kind of assay: Trypanosoma cruzi tyrosyl tRNA synthetase (TcYRS) SOP. The class given is functional. The note with it: 30 µM.
The target in assay [11] is Chromo domain-containing protein 1 (Saccharomyces cerevisiae (strain ATCC 204508 / S288c) (Baker's yeast)) (UniProt P32657). As to the kind of experiment: ScCHD-1 Enzyme Inhibition Assay. Also: in the data most compounds retested in dose-response had high values. The class given is functional. As to conditions: 30 µM.
Chromo domain-containing protein 1 (Saccharomyces cerevisiae (strain ATCC 204508 / S288c) (Baker's yeast)), sequence (P32657 whole entry, the tested form may be a part): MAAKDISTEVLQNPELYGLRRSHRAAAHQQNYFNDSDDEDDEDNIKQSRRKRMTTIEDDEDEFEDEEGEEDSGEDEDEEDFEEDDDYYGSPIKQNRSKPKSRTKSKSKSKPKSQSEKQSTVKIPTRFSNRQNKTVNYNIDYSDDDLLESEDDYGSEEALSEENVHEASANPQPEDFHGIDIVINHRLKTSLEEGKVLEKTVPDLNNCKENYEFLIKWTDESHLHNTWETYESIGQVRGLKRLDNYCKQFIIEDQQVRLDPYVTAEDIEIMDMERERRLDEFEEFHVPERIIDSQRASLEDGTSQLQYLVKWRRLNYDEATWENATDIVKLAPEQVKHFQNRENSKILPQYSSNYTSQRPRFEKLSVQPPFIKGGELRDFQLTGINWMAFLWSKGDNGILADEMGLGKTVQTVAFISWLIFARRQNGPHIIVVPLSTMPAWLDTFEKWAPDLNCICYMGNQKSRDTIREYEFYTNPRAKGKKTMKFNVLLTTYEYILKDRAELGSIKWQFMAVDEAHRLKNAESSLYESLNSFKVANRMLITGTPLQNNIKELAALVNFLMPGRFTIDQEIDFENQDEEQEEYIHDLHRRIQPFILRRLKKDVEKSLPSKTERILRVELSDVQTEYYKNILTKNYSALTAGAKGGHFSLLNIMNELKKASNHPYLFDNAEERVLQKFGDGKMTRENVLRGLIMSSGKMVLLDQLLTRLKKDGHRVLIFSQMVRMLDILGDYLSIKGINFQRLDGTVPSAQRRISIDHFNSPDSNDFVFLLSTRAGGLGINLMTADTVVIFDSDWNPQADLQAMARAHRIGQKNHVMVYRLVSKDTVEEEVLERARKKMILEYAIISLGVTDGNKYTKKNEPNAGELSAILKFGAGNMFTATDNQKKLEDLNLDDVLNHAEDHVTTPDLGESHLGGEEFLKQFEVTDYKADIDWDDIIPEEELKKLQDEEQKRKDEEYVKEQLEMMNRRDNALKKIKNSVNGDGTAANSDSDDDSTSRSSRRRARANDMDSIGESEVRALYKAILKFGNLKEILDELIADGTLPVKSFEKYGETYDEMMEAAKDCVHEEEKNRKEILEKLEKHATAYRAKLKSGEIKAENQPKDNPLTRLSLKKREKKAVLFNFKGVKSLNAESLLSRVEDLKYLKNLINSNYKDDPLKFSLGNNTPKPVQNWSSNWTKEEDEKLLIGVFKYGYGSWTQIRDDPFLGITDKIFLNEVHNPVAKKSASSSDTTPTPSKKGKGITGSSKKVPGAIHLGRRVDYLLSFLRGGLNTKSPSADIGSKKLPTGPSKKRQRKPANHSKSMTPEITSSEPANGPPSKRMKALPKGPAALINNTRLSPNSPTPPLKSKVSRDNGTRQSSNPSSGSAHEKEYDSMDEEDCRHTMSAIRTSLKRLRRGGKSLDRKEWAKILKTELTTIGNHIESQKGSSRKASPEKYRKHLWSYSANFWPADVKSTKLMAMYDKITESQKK

Protein translocase subunit SecA (Escherichia coli (strain K12)), sequence (P10408 whole entry): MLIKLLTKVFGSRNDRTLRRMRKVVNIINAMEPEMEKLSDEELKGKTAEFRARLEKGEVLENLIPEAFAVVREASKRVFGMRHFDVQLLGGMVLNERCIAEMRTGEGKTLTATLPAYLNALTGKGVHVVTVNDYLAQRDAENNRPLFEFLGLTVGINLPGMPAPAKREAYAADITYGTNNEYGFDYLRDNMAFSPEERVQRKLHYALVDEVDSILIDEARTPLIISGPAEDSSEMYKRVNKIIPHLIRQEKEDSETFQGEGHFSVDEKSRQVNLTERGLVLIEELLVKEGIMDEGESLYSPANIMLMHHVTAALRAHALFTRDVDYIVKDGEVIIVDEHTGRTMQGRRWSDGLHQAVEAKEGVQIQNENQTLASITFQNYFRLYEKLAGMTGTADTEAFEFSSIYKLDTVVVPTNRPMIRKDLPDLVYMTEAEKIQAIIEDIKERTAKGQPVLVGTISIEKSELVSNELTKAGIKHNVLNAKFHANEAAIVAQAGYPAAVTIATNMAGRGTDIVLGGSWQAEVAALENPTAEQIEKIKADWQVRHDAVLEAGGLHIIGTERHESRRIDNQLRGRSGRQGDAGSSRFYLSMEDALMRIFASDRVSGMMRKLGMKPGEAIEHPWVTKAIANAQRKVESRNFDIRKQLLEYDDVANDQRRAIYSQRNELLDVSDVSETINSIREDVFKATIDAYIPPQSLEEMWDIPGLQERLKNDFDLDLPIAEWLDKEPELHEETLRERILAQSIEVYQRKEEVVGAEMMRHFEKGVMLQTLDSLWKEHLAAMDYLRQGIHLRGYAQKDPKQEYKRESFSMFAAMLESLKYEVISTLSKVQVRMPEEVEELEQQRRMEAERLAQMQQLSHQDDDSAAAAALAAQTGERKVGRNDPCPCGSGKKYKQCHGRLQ
Sialic acid-binding Ig-like lectin 9 (Homo sapiens), sequence (Q9Y336 whole entry): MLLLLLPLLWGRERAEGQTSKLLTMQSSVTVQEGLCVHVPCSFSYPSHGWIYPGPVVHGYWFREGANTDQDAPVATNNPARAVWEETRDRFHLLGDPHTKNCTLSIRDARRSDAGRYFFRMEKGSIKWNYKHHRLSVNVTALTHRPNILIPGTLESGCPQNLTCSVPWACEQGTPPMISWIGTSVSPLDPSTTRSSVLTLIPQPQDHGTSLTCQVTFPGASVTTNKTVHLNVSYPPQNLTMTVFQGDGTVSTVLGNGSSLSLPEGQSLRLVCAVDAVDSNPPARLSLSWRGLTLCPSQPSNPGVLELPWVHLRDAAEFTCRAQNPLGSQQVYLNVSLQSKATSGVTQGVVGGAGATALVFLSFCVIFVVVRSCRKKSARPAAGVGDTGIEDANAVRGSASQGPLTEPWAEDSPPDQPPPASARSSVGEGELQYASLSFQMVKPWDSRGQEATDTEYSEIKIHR

In the case of `OCCn1cc(CN2CCN(CCOCC(F)(F)F)CC2)cn1`, the Percent Effect was 2.27% in [1]; 13.5% in assay [2]; -3.44% in assay [3]; -6.72% in [4]; -8.63% in assay [5]; -3.14% in assay [6]. Also, the Percent Effect in [7] was 13.6%; in [8], 6.37%; in assay [9] it was 4.95%; in assay [10], 3.66%; in assay [11] it was -2.78%.
On to `CCn1nnc2c1C(COC)CN(C(=O)COc1ccccc1)C2` (stereo unspecified), for which the Percent Effect is -3.61% in [1]; 0% in assay [2]; -1.01% in assay [3]; -0.576% in [4]; -2.73% in assay [5]; 0% in assay [6]. For the same molecule, the Percent Effect in assay [7] was 10.4%; in assay [8], -3.63%; in [9], 5.94%; in [10], 3.66%; in assay [11] it was 9.82%.
For `COCC(=O)N1CCCC1c1cc(Nc2nnc(C)s2)nc(C)n1` (stereo unspecified), the Percent Effect is -7.56% in [1]; 0% in assay [2]; -6.16% in assay [3]; 10.2% in assay [4]; 7.09% in [5]; -3.96% in assay [6]. Further, the Percent Effect in assay [7] is -2.38%; in [8], 8.53%; in assay [9] it was 4.25%; in assay [10], 8.97%; in [11], -5.17%.
In the case of `CC(C)n1cc(S(=O)(=O)N2CCCCC2)cn1`, the Percent Effect in [1] was -5.5%; in assay [2], 14.7%; in assay [3], -5.08%; in assay [4], 14.1%; in assay [5], 0.393%; in [6], -2.29%. Moreover, the Percent Effect was 15.7% in [7]; 2.73% in [8]; 6.35% in assay [9]; 15.4% in assay [10]; -8.47% in assay [11].
As to `O=C(O)c1nnn(-c2ccc(F)c(F)c2)c1-c1ccncc1`, the Percent Effect was -2.11% in [1]; 13.2% in assay [2]; 4.49% in [3]; -2.68% in [4]; -3.6% in [5]; 4.73% in [6]. Besides, the Percent Effect in assay [7] was 20.6%; in [8] it was -18.7%; in [9], 2.13%; in assay [10], 2.6%; in [11], -1.59%.
As for `Cc1cc(CN2CCC(CNC(=O)c3ccc(O)c(Cl)c3)C2)[nH]n1` (stereo unspecified), the Percent Effect in assay [1] is -4.67%; in assay [2] it was 2.7%; in [3], -0.362%; in assay [4], 22.1%; in assay [5], -8.7%; in assay [6] it was 2.23%. The Percent Effect in [7] is 5.24%; in assay [8], 4.66%; in assay [9] it was 2.15%; in assay [10] it was 11.1%; in assay [11], -0.611%.
For the molecule `O=C(CN1CCC(C(=O)c2cc(F)ccc2F)CC1)NC1CCCC1`, the Percent Effect in [1] was -10.1%; in [2] it was -5.26%; in assay [3], 13.8%; in [4] it was -3.6%; in [5] it was -1.46%; in [6], 5.92%. Also, the Percent Effect in assay [7] was 8.53%; in assay [8], 26.2%; in assay [9], 1.06%; in assay [10], 0%; in [11], -3.84%.
Consider `Cc1nc(C)n(CC2CCCN(c3ncnc4[nH]ccc34)C2)n1` (stereo unspecified), for which the Percent Effect in assay [1] is -4.25%; in assay [2] it was 11.4%; in [3] it was 69.9%; in assay [4] it was 5.73%; in assay [5] it was -4.21%; in assay [6], 0.645%. Besides, the Percent Effect is 15.8% in assay [7]; 42.8% in assay [8]; 6.25% in assay [9]; 5.06% in assay [10]; -4.67% in assay [11].
Regarding `CCc1nc(C2CCCN2CC(=O)Nc2c(C)nn(C)c2C)no1` (stereo unspecified), the Percent Effect is -2.75% in assay [1]; 0% in [2]; -6.03% in assay [3]; -5.34% in [4]; -0.979% in [5]; -0.455% in assay [6]. The Percent Effect came to 7.81% in assay [7]; 10.6% in assay [8]; 1.07% in assay [9]; 2.5% in [10]; 1.02% in assay [11].
Consider `CNS(=O)(=O)Cc1ccc(CNC(=O)c2cccc(C)n2)cc1`, for which the Percent Effect in [1] was -2.39%; in [2], 23.4%; in assay [3] it was 0.0556%; in assay [4], 2.86%; in assay [5], 4.12%; in assay [6], -3.92%. For the same molecule, the Percent Effect is 5.57% in assay [7]; 15.5% in [8]; 11.7% in [9]; 21.9% in [10]; -7.52% in [11].
For `CC(C(=O)Nc1ccc(N2CCCC2)nc1)n1ccnc1` (stereo unspecified), the Percent Effect in assay [1] was -1.03%; in assay [2], 5.41%; in assay [3], -13.4%; in assay [4] it was 11.1%; in assay [5], 0.0943%; in [6], -8.82%. In addition, the Percent Effect in assay [7] is 8.65%; in assay [8], 28.6%; in [9], 5.42%; in assay [10] it was 16.1%; in assay [11], -8.67%.

(Values after ChEMBL document CHEMBL3988442, “University of Dundee, Small-Polar-MMV Screening Library” (2021).)
